{
  "source": "PubChem BioAssay (NCATS)",
  "note": "Values joined by “and” are separate entries in the source; they are usually repeats but may differ in a detail not shown here. Equal values may be shown once. Results filed as inconclusive are left out. A call without a number means that no potency is given here. Active and inactive are the calls of the source. The call rests on the fitted dose curve; in most records, active means well fitted cell-killing curve with a large enough effect; inconclusive means small, poorly fitted or top-dose-only effect, or effect the other way; inactive means no such curve, though single readings can be large or run the other way. Potency means the concentration at half of the fitted maximal effect.",
  "data": [
    {"assay": "Viability qHTS for spleen associated tyrosine kinase inhibitor (SYKi) naive MV4-11 cells (AID 1963823); further: nearly all actives have a fitted effect of over 40% in size", "conditions": "MV4-11 AML viability, CellTiter-Glo luminescence, 72 h; series mostly up to 45 µM", "text": "Department of Medicine, Hematology/Oncology\nUniversity Hospital Frankfurt, Germany.\nTrials have shown promising clinical activity of the selective SYK inhibitor entospletinib in patients with high expressing HOXA9/MEIS1 acute leukemias. As the development of resistance mechanisms is a common problem in the use of targeted drugs, we performed a chemical library screen to identify drug sensitivities in SYK inhibitor resistant AML cells. […] Glucocorticoids are potent immunosuppressants which work in part by inhibiting the transcription of cytokine genes.\nDescribed herein is a viability screen to look for activity in the SYK inhibitor naive cell line against four NCATS compound libraries (MIPE 5.0, NPC, NPACT, and Kinase) totaling 11372 compounds. Active hits were reacquired for confirmation and further secondary assay testing.\nSEQUENCE No. (e.g., 1, 2, 3, etc.); […] (e.g., Cells, Incubation, Reagent, etc.); VALUE; DESCRIPTION.\n1; Media; 2uL; white, solid-bottom Corning assay plate.\n2; Compounds; 23nL; Echo acoustic dispenser.\n3; Cell; 5uL; 500 cells per well.\n4: Incubation; 72hr; 37 C, 5% CO2, 95% humidity.\n5; Reagent; 3uL; CellTiter-Glo reagent (Promega).\n6; Incubation; 10min; room temperature.\n7; Detection; Luminescence; ViewLux plate reader (PerkinElmer).\nNOTES (numbers refer to Sequence numbers above\n1. Quantitative high-throughput screening (qHTS) of small molecule compounds was conducted on naive SYKi MV4-11 cell line.\n2. Twenty-three nanoliter of small molecule compounds were added to each assay plates using the Echo acoustic dispenser (Beckman Coulter).\n3. Cells were seeded into the assay plates at a final density of 500 cells in 5uL of media per well using the Multi-drop Combi dispenser.\n4. Plates were covered with stainless steel gasketed lids and incubated for 72 hours at standard cell culture conditions.\n5. Viability was assessed by adding 3uL of CellTiter-Glo detection reagent (Promega).\n6. Plates were covered with gasket lids and incubated for 10 minutes at room temperature.\n7. Luminescence was measured on a ViewLux plate reader (PerkinElmer).", "values": [
      {"smiles": "O=C(O)CCC(=O)OC[C@@H](NC(=O)C(Cl)Cl)[C@H](O)c1ccc([N+](=O)[O-])cc1", "Potency": "inactive"},
      {"smiles": "CC(C)(C)C(=O)NCCCC(=O)O", "Potency": "inactive"},
      {"smiles": "O=c1[nH]cnc2[nH]ncc12", "Potency": "inactive"},
      {"smiles": "COC(=O)c1ccc(=O)c2nc3/c(=C/O)c(O)cc(=O)c3[nH]c12", "Potency": "inactive"},
      {"smiles": "CN1CCC(c2c[nH]c3ccc(NC(=O)c4ccc(F)cc4)cc23)CC1", "Potency": "inactive"},
      {"smiles": "O=C(NCC1CCCCN1)c1cc(OCC(F)(F)F)ccc1OCC(F)(F)F", "note": "(stereo not given)", "Potency": "inactive"},
      {"smiles": "COC(=O)N(C)c1c(N)nc(-c2nn(Cc3ccccc3F)c3ncccc23)nc1N", "Potency": "inactive"},
      {"smiles": "CC1CCC2(C(=O)O)CCC3(C)C(=CCC4C5(C)CCC(O)C(C)(CO)C5CCC43C)C2C1(C)O", "note": "(stereo not given)", "Potency": "inactive"},
      {"smiles": "CN1CCN(c2nc(-c3ccc(C(=O)NC4(C(=O)NCC#N)CCCCC4)cc3)cs2)CC1", "Potency": "inactive"},
      {"smiles": "COC(=O)CC[C@H](NC(=O)[C@H](CC(C)C)NC(=O)OCc1ccccc1)C(=O)N[C@@H](Cc1cnc[nH]1)C(=O)N[C@@H](CC(=O)OC)C(=O)CF", "viability (% of control)": "80.3% [at 9.25 µM] (inactive)"},
      {"smiles": "COc1cc2nccc(Oc3ccc(NC(=O)Nc4cc(C)on4)c(Cl)c3)c2cc1OC", "Potency": "0.372 µM (active)"},
      {"smiles": "Cc1ccc(-c2ncccn2)c(C(=O)N2C[C@H](COc3ccc(F)cn3)CC[C@H]2C)c1", "Potency": "inactive"},
      {"smiles": "CC1c2cccc(O)c2C(O)=C2C(=O)C3(O)C(O)=C(C(N)=O)C(=O)C(N(C)C)C3C(O)C21", "note": "(stereo not given)", "Potency": "20.9 µM (active)"},
      {"smiles": "C=C(C)C(=O)O[C@H]1C[C@@](C)(OC(C)=O)[C@@]2(O)CC[C@@](C)(O)[C@H](OC(C)=O)[C@@]23OC(=O)C(COC)=C13", "Potency": "8.93 µM (active)"},
      {"smiles": "CCn1c(-c2nonc2N)nc2c(C#CCO)ncc(OCCCN)c21", "Potency": "0.58 µM (active)"},
      {"smiles": "CO/N=C(/C(=O)N[C@@H]1C(=O)N2C(C(=O)[O-])=C(C[n+]3ccn4ncccc43)CS[C@H]12)c1nsc(N)n1", "Potency": "inactive"},
      {"smiles": "CN(C)CC(=O)Nc1ccc2[nH]c(=O)c3ccccc3c2c1", "Potency": "20.6 µM (active)"},
      {"smiles": "CC1(C)S[C@@H]2[C@H](NC(=O)[C@H](N)c3ccccc3)C(=O)N2[C@H]1C(=O)O", "Potency": "inactive"},
      {"smiles": "CC[N+](C)(C)c1cccc(O)c1", "Potency": "inactive"},
      {"smiles": "COCCNCc1ccc(-c2cc3nccc(Oc4ccc(NC(=S)NC(=O)Cc5ccc(F)cc5)cc4F)c3s2)nc1", "Potency": "0.0164 µM (active)"},
      {"smiles": "CC[C@H]1CN(c2nc(N)c(C(N)=O)nc2Cl)CCN1C1CCN(Cc2ccc(Cl)cc2)CC1", "Potency": "inactive"},
      {"smiles": "C=CC(=O)N1CCC[C@@H](n2nc(-c3ccc(Oc4ccccc4)cc3)c3c(N)ncnc32)C1", "Potency": "1.64 µM (active) and 662 nM (active)"},
      {"smiles": "CCCc1ccc(OCC(=O)N2CCN(C(=O)COc3ccc(CCC)cc3OC)CC2)c(OC)c1", "Potency": "inactive"},
      {"smiles": "COc1ccc2c(c1)OC[C@]1(O)c3cc4c(cc3O[C@H]21)OCO4", "Potency": "inactive"},
      {"smiles": "O=C(O)Cc1cn([C@@H]2O[C@H](CO)[C@@H](O)[C@H](O)[C@H]2O[C@@H]2O[C@H](CO)[C@@H](O)[C@H](O)[C@H]2O)c2ccccc12", "Potency": "inactive"},
      {"smiles": "N[C@@H](Cc1ccc(O)cc1)C(=O)O", "viability (% of control)": "88.5% [at 9.25 µM] (inactive)"},
      {"smiles": "NC(=O)Nc1sc(-c2ccc(F)cc2)cc1C(N)=O", "Potency": "1.86 µM (active)"},
      {"smiles": "C=C(C=O)[C@]1(O)C[C@@]2(C)C(=CC1=O)C=C[C@H](OC(=O)/C=C/C=C/[C@H](C)CC)[C@@H]2C", "Potency": "1.12 µM (active)"},
      {"smiles": "CC(C(=O)O)c1ccc2c(c1)[nH]c1ccc(Cl)cc12", "note": "(stereo not given)", "Potency": "inactive"},
      {"smiles": "C=C(C)[C@@H]1CCC2=CC(=O)C[C@@H](C)[C@]2(C)C1", "Potency": "inactive"},
      {"smiles": "C[C@H]1[C@H](C)CC[C@]2(C(=O)OC3OC(CO)C(O)C(O)C3O)CC[C@]3(C(=O)O)C(=CCC4[C@@]5(C)CC[C@H](O[C@@H]6O[C@@H](C)[C@H](OC7OC(CO)C(O)C(O)C7O)[C@@H](O)[C@H]6O)C(C)(C)C5CC[C@]43C)[C@H]12", "note": "(stereo not given in full)", "viability (% of control)": "80.8% [at 9.25 µM] (inactive)"},
      {"smiles": "C=C1CCC2C(C)(C(=O)O)CC(O)CC2(C)C1CC/C(C)=C/C(=O)O", "note": "(stereo not given)", "Potency": "inactive"},
      {"smiles": "O=C(Nc1ccc(Cl)cc1)C1CCCN(C(=O)c2cccc(-c3ccco3)c2)C1", "note": "(stereo not given)", "Potency": "8.2 µM (active)"},
      {"smiles": "COC(=O)C1=CO[C@@H](O[C@@H]2O[C@H](CO)[C@@H](O)[C@H](O)[C@H]2O)[C@@H]2[C@@H](CO)[C@@H](O)C(O)[C@H]12", "note": "(stereo not given in full)", "Potency": "inactive"},
      {"smiles": "CCN(CC)C(=O)c1cccc(C)c1", "Potency": "inactive"},
      {"smiles": "COc1ccccc1N1CCN(CCCCNC(=O)c2ccc(-c3ccc(C(C)=O)cc3)cc2)CC1", "Potency": "inactive"},
      {"smiles": "Cc1cccc(-c2[nH]c(C(C)(C)C)nc2-c2ccc3nccnc3c2)n1", "Potency": "20.9 µM (active) and 3.26 µM (active)"},
      {"smiles": "Cc1c(Cl)cccc1S(=O)(=O)Nc1nc(NCCc2ccccc2)nc2c1CN(Cc1ccccc1)CC2", "Potency": "16.4 µM (active)"},
      {"smiles": "CCCc1nc(C)c2c(=O)[nH]c(-c3cc(S(=O)(=O)N4CCN(CC)CC4)ccc3OCC)nn12", "Potency": "inactive"},
      {"smiles": "C/C=C(\\C)C(=O)O[C@@H]1CC2[C@@H](CC=C3C[C@@H](O[C@H]4C[C@H](OC)[C@H](O[C@H]5C[C@H](OC)[C@H](O[C@@H]6O[C@H](C)[C@@H](O[C@H]7C[C@H](OC)[C@H](O[C@@H]8O[C@H](CO)[C@@H](O)[C@H](O)[C@H]8O)[C@@H](C)O7)[C@H](OC)[C@H]6O)[C@@H](C)O5)[C@@H](C)O4)CC[C@@]32C)[C@@]2(O)CC[C@H](C(C)=O)[C@@]12C", "note": "(stereo not given in full)", "viability (% of control)": "53.3% [at 9.25 µM] (inactive)"}
    ]}
  ]
}
